Inconclusive results are not listed. Values without a mark were called inactive. Calls of active or inactive are those of the source. Calls come from the whole dose curve; as a rule, active = well fitted inhibition curve with a large enough effect; inconclusive = small, poorly fitted or top-dose-only effect; inactive = no such curve, though single readings can be large or run the other way.
% is set by controls: 0 for no effect and ±100 for the full control effect; potency is the fitted concentration of half-maximal effect.

The test relates to Zika virus NS2B-NS3 protease (linked construct). Nature of the test: Primary screen NINDS Rhodamine qHTS for Zika virus inhibitors (AID 1347160). Note: nearly all actives have a fitted effect of over 55% in size. To be noted: purified NS2B-NS3 protease, Rhodamine110 substrate fluorescence; series mostly up to 57.1 µM; activity change, negative = inhibition: at the top concentration. The method in brief:
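Percent inhibition, normalized to uninhibited and enzyme-free controls, is fitted to a 4-parameter Hill equation. Fluorescence change comes from a 15-min cleavage of 1.5 microM bis-peptide Rhodamine110 substrate by 25 nM linked NS2B-NS3 at room temperature.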
(In general: qHTS replaces the single test concentration by a dilution series.)
`C=C1C(=O)O[C@@H]2CC(C)=C([C@@H](C)CCCO)[C@@H](OC(=O)C(C)C)[C@H]12`: the “activity change, negative = inhibition” value was -26% [at 33.1 µM]. Turning to `Oc1ccc(Nc2nc(-c3ccc(Cl)cc3)cs2)cc1`, the “activity change, negative = inhibition” value was 9.76%. Still for that read-out and setting: then `Nc1ncnc2c1ncn2[C@@H]1O[C@H](CO)C[C@H]1O`, with -0.204%. On the same count and under the same terms, then `OCC(Cc1ccccc1)Nc1nc(Oc2ccc3c(c2)CCC3)nc2c1ncn2Cc1ccc(-c2ccccc2)cc1` (stereo not given), with -24.6%; and `Cc1cc2nc(NCCCO)n(CC(=O)c3cc(C(C)(C)C)c(O)c(C(C)(C)C)c3)c2cc1C`, with 64.6%. Same read-out and setting: then `CC1(C)CC23[C@@H]4CC(=O)[C@@H]2COC(=O)[C@@H]3CC[C@H]41`, with 10.2%. In the case of `CC[C@H](CO)Nc1nc(Nc2cccc(-c3ccccn3)c2)c2ncn(C(C)C)c2n1`, the compound was called inactive. Turning to `Cc1ccccc1C(=O)Nc1ccc(C(=O)N2CCC[C@@H](O)c3cc(Cl)ccc32)c(C)c1`, the “activity change, negative = inhibition” value is -6.64%. Same read-out and setting: then `CCCCn1c(-c2ccccc2)nc(-c2ccccc2)c1CN(Cc1ccc2c(c1)OCO2)Cc1ccc2c(c1)OCO2`, with 53.3%; and `CCOC(=O)c1cccc(CNc2ccc(N(C)C(=O)Nc3ccccc3)cc2)c1`, with -5.65%. Regarding `CC1CCN(C(c2ccc(F)cc2)c2ccc(C(C)C(=O)O)cc2-c2ccc(C(F)(F)F)cc2)CC1` (stereo not given), the Potency is 3.16 µM (active).

For `O=C(NC(NC(=S)Nc1ccc(F)c([N+](=O)[O-])c1)C(Cl)(Cl)Cl)C(c1ccccc1)c1ccccc1` (stereo not given), the “activity change, negative = inhibition” value is 4.68% [at 15.1 µM]. For the compound `COc1ccc(CNC(=O)Nc2ncc([N+](=O)[O-])s2)cc1`, the “activity change, negative = inhibition” value is -20.6%. For `OCC(CO)(CO)NCC(O)Cn1c2ccc(Cl)cc2c2cc(Cl)ccc21` (stereo not given), the “activity change, negative = inhibition” value was 69.3%.

In the case of `C=C(C)C(=O)O[C@H]1[C@H]2C(=C)C(=O)O[C@@H]2C[C@@H](C)/C=C\C(=O)[C@](C)(O)[C@@H]1OC(C)=O`, the “outcome” value was “inactive [at 33.1 µM]”.
